PubChem BioAssay (Tox21)
Inconclusive results are not listed. Calls of active or inactive are those of the source. Unless noted, calls follow the shape of the dose curve; as a rule, active = well fitted curve in the direction sought with a large enough effect in the repeat runs; inconclusive = weak or mixed curves; inactive = no such curve, though single readings can be large; an effect the other way counts as inactive or inconclusive.

Legend:
[1] = qHTS assay for small molecules that induce genotoxicity in human embryonic kidney cells expressing luciferase-tagged ATAD5 (AID 651632); also: nearly all actives have a fitted effect of over 15% in size; also: potency is read from the fitted curve at half-maximal effect
Summary of the method: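 Luminescence read-out: after 16 hr compound exposure at 37C, ATAD5-luciferase HEK293T cells received Amplite, 30 min RT, then CCD imaging. A rise in signal marks genotoxic stress.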

[2] = qHTS assay for small molecule agonists of the p53 signaling pathway - cell viability (AID 651633; calls by dose curve; also: nearly all actives have a fitted effect of over 30% in size; also: potency is read from the fitted curve at half-maximal effect)
Summary of the method: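 p53RE-bla cells, seeded at 4,000 per well and rested 5 h at 37 C/5% CO2, received compounds in DMSO for 16 h at 37 C. CellTiter-Glo was then added, and luminescence was read after 30 min at room temperature to gauge cytotoxicity.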

[3] = qHTS assay for small molecules that induce genotoxicity in human embryonic kidney cells expressing luciferase-tagged ATAD5 - cell viability (AID 651634; calls by dose curve; also: nearly all actives have a fitted effect of over 25% in size; also: potency is read from the fitted curve at half-maximal effect)
Summary of the method: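 HEK293T ATAD5-luc cells, 2,000/well; compound 15.5 hr, 37C/5% CO2; CellTiter-Fluor 30 min, 37C; fluorescence read.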

[4] = qHTS assay for small molecule disruptors of the mitochondrial membrane potential - cell viability (AID 720634; calls by dose curve; also: nearly all actives have a fitted effect of over 20% in size; also: potency is read from the fitted curve at half-maximal effect)
Summary of the method: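 Luminescence from CellTiter-Glo (ATP content) gave viability in HepG2 cells, read in the same wells as the MMP dye assay after 1 hr compound exposure at 37 C.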

[5] = qHTS assay for small molecule disruptors of the mitochondrial membrane potential (AID 720635); also: potency is read from the fitted curve at half-maximal effect
Summary of the method: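 HepG2 cells (2,000/well) attached overnight at 37C, then took compound for 1 hr at 37C, 5% CO2. Mito-MPS dye was added for 30 min; fluorescence was read at 490/535 nm (monomers) and 540/590 nm (aggregates).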

[6] = qHTS assay to test for compound auto fluorescence at 590 nm (red) in HepG2 cells (AID 720674)
Summary of the method: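 Intrinsic compound fluorescence in the red window (Ex/Em 540/590 nm) is measured in attached HepG2 cells exposed for 1 hr, DMSO vehicle as baseline, benchmarked to Rose Bengal sodium.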

[7] = qHTS assay to test for compound auto fluorescence at 535 nm (green) in HepG2 cells (AID 720675)
[8] = qHTS assay to test for compound auto fluorescence at 460 nm (blue) in HEK293 cells (AID 720678)
Summary of the method: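 Blue read-out at excitation 405 nm and emission 460 nm follows overnight compound exposure of HEK293 cells at 37C in 5% CO2. Activity is given as auto fluorescence equivalency to triamterene.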

[9] = qHTS assay to test for compound auto fluorescence at 590 nm (red) in HEK293 cells (AID 720679)
Summary of the method: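 Red channel, Ex/Em 540/590nm; signal expressed as equivalency to Rose Bengal sodium. HEK293, 2,000 cells/well, 10% dialyzed FBS; 23 nL compound pinned after 4-5 hr attachment; overnight 37C/5% CO2 before reading.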

[10] = qHTS assay to test for compound auto fluorescence at 535 nm (green) in HEK293 cells (AID 720680)
[11] = qHTS assay to test for compound auto fluorescence at 460 nm (blue) in HEK293 cell free culture (AID 720681)
Summary of the method: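 Test compounds were pinned into cell-free culture medium (DMEM with 10% FBS) and fluorescence was read directly at Ex/Em 405/460 nm. Signals were expressed as fluorescence equivalents of triamterene, with DMSO vehicle as control.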

[12] = qHTS assay to test for compound auto fluorescence at 535 nm (green) in HEK293 cell free culture (AID 720682)
Summary of the method: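 Fluorescein serves as the green reference fluorophore; each compound's intrinsic emission at 535 nm (excitation 485 nm) is reported as an equivalent amount of that dye, measured in serum-containing DMEM without cells.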

[13] = qHTS assay to test for compound auto fluorescence at 590 nm (red) in HEK293 cell free culture (AID 720683)
Summary of the method: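 Tox21 10K library compounds were pinned into cell-free DMEM with 10% FBS and fluorescence was read at excitation 540 nm. Activity is expressed as Rose Bengal sodium equivalency.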

[14] = qHTS assay to test for compound auto fluorescence at 590 nm (red) in HepG2 cell free culture (AID 720684)
Summary of the method: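 Ex 540 / Em 590 nm read of compound in cell-free MEM (10% FBS). Rose Bengal sodium reference.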

[15] = qHTS assay to test for compound auto fluorescence at 460 nm (blue) in HepG2 cell free culture (AID 720685)
Summary of the method: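 Cell-free plates of MEM plus 10% FBS received 23 nL compound or DMSO vehicle; blue-channel (405/460 nm) intensity scored against triamterene as reference fluorophore.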

[16] = qHTS assay to test for compound auto fluorescence at 535 nm (green) in HepG2 cell free culture (AID 720686)
[17] = qHTS assay to test for compound auto fluorescence at 460 nm (blue) in HepG2 cells (AID 720687)
Summary of the method: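 Cells (2,000/well in MEM with 10% FBS) attached overnight at 37 C, then were exposed to compound or DMSO for 1 hr at 37 C, 5% CO2. Fluorescence read at Ex/Em 405/460 nm, expressed as triamterene-equivalent signal.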

[18] = target: Glucocorticoid receptor (Homo sapiens) (UniProt P04150); assay: qHTS assay to identify small molecule agonists of the glucocorticoid receptor (GR) signaling pathway (AID 720691; active = well fitted activation curve with a large enough effect in the signal ratio in the repeat runs, not every such curve was filed as active; the % refers to the signal ratio)
Summary of the method: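 HeLa GR-bla reporter line; cells pre-incubated 4 h, compound in DMSO 18 h at 37 C; LiveBLAzer B/G FRET substrate 2 h RT; fluorescence intensity read-out.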

[19] = target: Glucocorticoid receptor (Homo sapiens) (UniProt P04150); assay: qHTS assay to identify small molecule antagonists of the glucocorticoid receptor (GR) signaling pathway (AID 720692; active = well fitted inhibition curve with a large enough effect in the signal ratio in the repeat runs, not every such curve was filed as active; the % refers to the signal ratio; also: potency is read from the fitted curve at half-maximal effect)
Summary of the method: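 Read-out: beta-lactamase FRET substrate fluorescence, 2 h at room temperature, in HeLa cells stably carrying a GRE-driven bla reporter. Compounds were co-incubated with 5 nM dexamethasone agonist (final) for 18 h at 37 C.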
% is scaled to controls: 0 for no effect and ±100 for the full control effect.

Sequence of Glucocorticoid receptor (Homo sapiens) (P04150 whole entry, looked up): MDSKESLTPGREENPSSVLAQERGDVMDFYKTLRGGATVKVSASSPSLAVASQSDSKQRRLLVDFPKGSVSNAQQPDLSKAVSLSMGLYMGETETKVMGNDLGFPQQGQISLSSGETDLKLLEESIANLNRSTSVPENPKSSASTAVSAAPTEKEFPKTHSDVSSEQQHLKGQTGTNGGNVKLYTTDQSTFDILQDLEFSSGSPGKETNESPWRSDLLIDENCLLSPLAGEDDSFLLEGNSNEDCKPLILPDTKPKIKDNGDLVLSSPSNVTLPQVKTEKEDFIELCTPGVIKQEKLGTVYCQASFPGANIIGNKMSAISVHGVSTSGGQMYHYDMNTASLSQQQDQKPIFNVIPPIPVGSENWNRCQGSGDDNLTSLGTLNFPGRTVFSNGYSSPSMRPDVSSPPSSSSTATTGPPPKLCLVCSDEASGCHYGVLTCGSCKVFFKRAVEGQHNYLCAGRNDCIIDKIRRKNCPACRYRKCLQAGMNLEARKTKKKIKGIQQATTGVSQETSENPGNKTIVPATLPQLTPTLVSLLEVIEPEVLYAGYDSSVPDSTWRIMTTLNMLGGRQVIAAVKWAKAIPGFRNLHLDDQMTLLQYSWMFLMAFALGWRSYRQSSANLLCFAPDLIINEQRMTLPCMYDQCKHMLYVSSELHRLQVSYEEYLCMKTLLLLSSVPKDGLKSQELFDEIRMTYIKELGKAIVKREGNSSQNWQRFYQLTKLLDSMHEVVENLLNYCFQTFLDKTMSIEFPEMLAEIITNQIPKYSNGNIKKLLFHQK

CCCCCC#CC(=O)OC
inactive: Potency [1] | Potency [2] | Potency [3] | Potency [4] | Potency [5] | outcome [6] | outcome [7] | Potency [8] | outcome [9] | outcome [10] | Potency [11] | outcome [12] | outcome [13] | outcome [14] | Potency [15] | outcome [16] | Potency [17]

c1ccc2c(c1)CCc1ccccc1N2
inactive: Potency [1] | Potency [2] | Potency [3] | outcome [6] | outcome [7] | Potency [8] | outcome [9] | outcome [10] | Potency [11] | outcome [12] | outcome [13] | Potency [15] | outcome [16] | Potency [17]
active: Potency [4] 54.8 µM | Potency [5] 19.4 µM

CC(C)c1nc(CN(C)C(=O)N[C@H](C(=O)N[C@@H](Cc2ccccc2)C[C@H](O)[C@H](Cc2ccccc2)NC(=O)OCc2cncs2)C(C)C)cs1
inactive: Potency [1] | Potency [2] | Potency [3] | Potency [4] | outcome [6] | outcome [7] | Potency [8] | outcome [9] | outcome [10] | Potency [11] | outcome [12] | outcome [13] | outcome [14] | Potency [15] | outcome [16] | Potency [18]

CCOC(=O)C1=C(C)NC(C)=C(C(=O)OC)C1c1cccc(Cl)c1Cl (stereo not drawn)
active: Potency [5] 19.7 µM | Potency [19] 10.7 µM
inactive: Potency [1] | Potency [2] | Potency [3] | outcome [6] | outcome [7] | Potency [8] | outcome [9] | outcome [10] | Potency [11] | outcome [12] | outcome [13] | outcome [16] | Potency [18]

O=[N+]([O-])c1ccc(O/N=C/c2cc(Br)c(O)c(Br)c2)c([N+](=O)[O-])c1
active: Potency [3] 24.2 µM | Potency [4] 12.1 µM | Potency [5] 0.859 µM
inactive: Potency [1] | outcome [6] | outcome [7] | outcome [9] | outcome [10] | Potency [11] | outcome [12] | outcome [13] | Potency [15] | outcome [16]

OCCOCC#CCOCCO
inactive: Potency [1] | Potency [2] | Potency [4] | outcome [6] | outcome [7] | Potency [8] | outcome [9] | outcome [10] | Potency [11] | outcome [12] | outcome [13] | outcome [14] | Potency [15] | outcome [16]

Cc1ccc2c(Br)cc(Br)c(O)c2n1
inactive: Potency [3] | Potency [4] | outcome [6] | outcome [7] | Potency [8] | outcome [9] | outcome [10] | Potency [11] | outcome [12] | outcome [13] | outcome [14] | Potency [15] | outcome [16] | Potency [17]
active: Potency [1] 23.7 µM | Potency [5] 23.7 µM | Potency [19] 23.9 µM

CC1(CN2CCC(n3c(=O)[nH]c4ccccc43)CC2)OCc2ccccc2-n2cccc21 (stereo not drawn)
active: Potency [2] 29.8 µM | Potency [5] 29.8 µM
inactive: Potency [1] | Potency [4] | outcome [6] | outcome [7] | Potency [8] | outcome [9] | outcome [10] | Potency [11] | outcome [12] | outcome [13] | Potency [15] | outcome [16] | Potency [18]

NNC(=O)CP(=O)(c1ccccc1)c1ccccc1
inactive: Potency [1] | Potency [2] | Potency [3] | Potency [4] | outcome [6] | outcome [7] | outcome [9] | outcome [10] | Potency [11] | outcome [12] | outcome [13] | outcome [14] | Potency [15] | outcome [16] | Potency [17] | Potency [18]

CCOc1cccc(-n2cc(C(=O)N3CCN(c4cc(C(=O)O)c5ccccc5c4)CC3)nc2-c2ccc(C)cc2)c1
active: Potency [2] 20.7 µM
inactive: Potency [1] | Potency [4] | outcome [6] | outcome [7] | outcome [9] | outcome [10] | Potency [11] | outcome [12] | outcome [13] | outcome [14] | Potency [15] | outcome [16] | Potency [17] | Potency [18]

Cc1cc(=O)c2c(O)c3c(O)cc(=O)c4c3c3c(cc(O)c1c23)C(C)(C)C=4O
active: Potency [2] 1.06 µM | Potency [3] 2.66 µM | Potency [5] 0.473 µM
inactive: Potency [1] | outcome [6] | Potency [8] | outcome [9] | outcome [10] | Potency [11] | outcome [12] | outcome [13] | outcome [14] | Potency [15] | Potency [17]

O=C(OCC(O)CO)c1ccccc1Nc1ccnc2cc(Cl)ccc12 (stereo not drawn)
inactive: Potency [1] | Potency [2] | Potency [4] | fluorescence, relative to Rose Bengal [6] 0.0018% [at 18.6 µM] | fluorescence, % of fluorescein control [7] 0.0219% [at 18.6 µM] | fluorescence, % of fluorescent control [9] -0.0042% [at 18.6 µM] | fluorescence, % of fluorescein [10] -0.106% [at 18.6 µM] | fluorescence, % of fluorescent control [11] 0.416% [at 18.6 µM] | activity change [12] 0.0295% [at 18.6 µM] | fluorescence, % of fluorescent control [13] 0.0763% [at 18.6 µM] | fluorescence, % of Rose Bengal [14] 0.268% [at 18.6 µM] | fluorescence, % of fluorescent control [15] 0.0675% [at 18.6 µM] | fluorescence, % of fluorescein control [16] -0.0285% [at 18.6 µM] | fluorescence, % of fluorescent control [17] 0.322% [at 18.6 µM]

O=C(O)CCc1nc(-c2ccccc2)c(-c2ccccc2)o1
inactive: Potency [1] | Potency [2] | Potency [4] | Potency [5] | outcome [6] | outcome [7] | Potency [8] | outcome [9] | outcome [10] | Potency [11] | outcome [12] | outcome [13] | outcome [14] | Potency [15] | Potency [17] | Potency [18] | Potency [19]

O=C1c2ccccc2C(=O)N1CCc1noc(-c2ccc(CN3CCCCCC3)s2)n1
inactive: Potency [1] | Potency [2] | Potency [3] | Potency [4] | outcome [6] | outcome [7] | outcome [9] | outcome [10] | Potency [11] | outcome [12] | outcome [13] | Potency [15] | outcome [16] | Potency [17]

COc1cc(C(=O)NC2CCN(C)CC2)ccc1Nc1ncc2c(n1)N(C1CCCC1)CC(F)(F)C(=O)N2C
active: Potency [1] 1.58 µM | Potency [2] 44.5 µM | Potency [3] 79.1 µM | Potency [5] 44.5 µM
inactive: outcome [6] | outcome [7] | Potency [8] | outcome [9] | outcome [10] | Potency [11] | outcome [12] | outcome [13] | Potency [15] | outcome [16] | Potency [17]
